We go through 39 compounds from PubChem BioAssay (NCI).

About 83,000 compounds went through this panel and 20% of them were active in at least one assay; those are over-represented in the sample as a whole.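 Method: cells in 96-well plates; compound added at one concentration; 48 h incubation; percent growth measured; values under 10 scored active.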 Calls of active or inactive are those of the source.

In the first test the test system is SNB-75 CNS. Briefly: NCI-60 one-dose screen, 48 h (100 = growth as untreated, 0 = no growth, -100 = all killed). The settings on record: 10 µM unless noted.
On to `CN1CCCCC1CCN1c2ccccc2Sc2ccc(Br)cc21` (configuration not stated), for which the growth is 3.86% (active). For `O=C1Nc2ccc(Br)cc2C12CC(c1ccccc1)=NN2` (configuration not stated), the growth was 28.1% (inactive).

For the compound `O=C(N/N=C/c1ccc(O)cc1O)c1cccnc1`, the growth is 37.7% (inactive). For `O=C(Nc1ccc(F)cc1)Nc1ccc(CCO)cc1`, the growth was 72.6% (inactive). Turning to `C[C@@H]1CC[C@@H]2[C@@H]1[C@H](OC(=O)/C=C/c1ccccc1)[C@]1(C3CCCCC3)C[C@@H](OC(=O)CO)[C@@]2(C)O1`, the growth is 88.4% (inactive). In the case of `O=C1Nc2ccccc2/C1=C/C(=N/c1nnc(-c2ccccc2)s1)c1ccccc1`, the growth was 78.7% (inactive).

In the case of `CCCCCCCCOC(=O)CC[C@@H](C)[C@H]1CC[C@H]2[C@@H]3[C@H](OC(=O)CCN)C[C@@H]4C[C@H](OC(=O)CCN)CC[C@]4(C)[C@H]3C[C@H](OC(=O)CCN)[C@]12C`, the growth is 63.9% (inactive).

The subject of a further test is SNB-19 CNS. Described as above. The settings on record: 10 µM unless noted.
Take `Nc1cc2nc3ccccc3sc-2cc1=O`: the growth is 91.7% (inactive). Same read-out and setting: in the case of `Cc1noc(C)c1-c1cc(O)cc(C(O)c2ccccc2)c1` (configuration not stated) it was 52.7% (inactive); in that of `CCCCCC(=O)N(CCCC)CCCC`, 92.9% (inactive). As for `COc1ccc(/C=N\NC(=O)c2ccncc2)cc1O`, the growth is 95.1% (inactive).

On to `O=C(Cn1cc(CN2C(=O)c3ccccc3S2(=O)=O)nn1)Nc1ccc([N+](=O)[O-])cc1Cl`, for which the growth was 98.2% (inactive).

In the case of `Oc1ccc(Nc2nccc(-c3ccc4ccccc4c3)n2)cc1`, the growth was 50.9% (inactive).

`O=C1C=CC(=O)c2c1nc1n2CCCC1`: the growth is 63.9% (inactive). The same measure, in the same setting: in the case of `Cc1cc(Nc2nc(N3CCOCC3)nc3ccccc23)n[nH]1` it was 93.2% (inactive); in that of `Cc1ccc(C2CC3c4ccccc4C2C2CCCCN32)cc1` (configuration not stated), 87.4% (inactive).

As to `Cc1csc2ccc(Cl)cc12`, the growth is 99.2% (inactive). On to `O=S(=O)(Nc1ccc(F)c(Cl)c1)c1ccc(-c2cnc(C3CC3)o2)cc1`, for which the growth is 49.3% (inactive). With `CC#Cc1nc2ccccc2c(=O)[nH]1`, the growth was 123% (inactive). Turning to `C[C@H](CCC(=O)O)[C@H]1CC[C@H]2[C@@H]3CC[C@@H]4/C(=C\c5ccco5)C(=O)/C(=C\c5ccco5)C[C@]4(C)[C@H]3CC[C@]12C`, the growth is 79% (inactive). As to `Cc1cc(Nc2nc(-c3cccnc3)nc3ccccc23)n[nH]1`, the growth is 77.6% (inactive).

On to `COc1cc(OC)c(/C=C/c2cc[n+](C)c3ccccc23)c(OC)c1`, for which the growth was 26.4% (inactive). For the compound `CCCCCCCCCCCCCCCC[N+]1(CC)CCCC1`, the growth is -53.9% (active). On to `CC(=O)OCC(=O)C1CCC=CC1OC(C)=O` (configuration not stated), for which the growth is 93.5% (inactive).

For `COC1C/C(=N\O)C2OC(c3ccccc3)OCC2O1` (configuration not stated), the growth was 94.3% (inactive). Turning to `CC[C@H](Nc1nc(N)nc(C)c1C#N)c1nc2cccc(NCc3ccc(C(=O)NO)cc3)c2c(=O)n1-c1ccccc1`, the growth was 7.28% (active). For `Cc1nn(-c2ccccc2)c2nc(C)n(-c3ccc(Br)cc3)c(=O)c12`, the growth was 47.5% (inactive). For `Cc1ccc2c(NCCCN(C)C)c3c(C)nn(C)c3nc2c1`, the growth is 63% (inactive).

For the compound `NC(CC(=O)O)C(=O)OCc1ccccc1` (configuration not stated), the growth is 101% (inactive). As to `NCCN1CCN(c2nccc(-c3ccc4ccccc4c3)n2)CC1`, the growth is 63.9% (inactive). Take `Nc1ccc(Nc2nccc(-c3ccc4ccccc4c3)n2)cc1`: the growth was 62.9% (inactive). With `CCCNc1nc(SC)nc(-c2cccc(N)c2)c1C#N`, the growth was 91.6% (inactive). Consider `CN(C)CCOc1ccc(-c2nc3ccc(-c4nc5ccc(N6CCN(C)CC6)cc5[nH]4)cc3[nH]2)cc1`, for which the growth is 69.4% (inactive). Consider `CCCCCCCCCCCCN1CCCC(C)C1` (configuration not stated), for which the growth is 101% (inactive). Take `COc1ccc(-c2nc(Nc3cc(C)[nH]n3)c3ccccc3n2)cc1`: the growth is 53.8% (inactive). As for `CN[C@@]12CC3(C=CC(=O)C=C3)O[C@]1(Cc1ccc(OC)cc1)N(C)C(=O)N2`, the growth was 92.2% (inactive).

Turning to `COc1cc2cc(COc3nccc(-c4ccc(Cl)cc4)n3)c(=O)[nH]c2cc1OC`, the growth is 77.1% (inactive). As to `Cc1ccc(S(=O)(=O)N(CCc2ccc(Cl)cc2)S(=O)(=O)c2ccc(C)cc2)cc1`, the growth was 94.6% (inactive).

`CC[C@H](Nc1cc(C)nc(N)n1)c1nc2cccc(NCc3ccc(C(=O)NO)cc3)c2c(=O)n1-c1ccccc1`: the growth is -40.3% (active). Consider `CN1CCCCC1CCN1c2ccccc2Sc2ccc(Br)cc21` (configuration not stated), for which the growth was 97.4% (inactive). `O=C1Nc2ccc(Br)cc2C12CC(c1ccccc1)=NN2` (configuration not stated): the growth was 69.1% (inactive). For `O=C(N/N=C/c1ccc(O)cc1O)c1cccnc1`, the growth is 70.5% (inactive).
